Columns and labels:
[1] = tested on: Vero E6 infected with SARS-CoV-2; assay: morphology score (similarity to uninfected cells); higher = more like uninfected cells; conditions: 24 h
[2] = tested on: Vero E6 infected with SARS-CoV-2; assay: SARS-CoV-2 infection rate relative to infected DMSO; higher = more infection, active = 60 or less; conditions: 24 h

CN(CCc1ccc(Cl)c(Cl)c1)CCN1CCCC1 (10 µM)
morphology score [1]: 0.355 | SARS-CoV-2 infection rate [2]: 74.5% (inactive)

CN[C@@H]1[C@@H](O)[C@@H](O[C@@H]2[C@@H](O)[C@H](O[C@H]3OC(CN)=CC[C@H]3N)[C@@H](N)C[C@H]2N)OC[C@]1(C)O [Sisomicin (sulfate)] (10 µM)
morphology score [1]: 0.222 | SARS-CoV-2 infection rate [2]: 102% (inactive)

O=C(C[S+]([O-])C(c1ccccc1)c1ccccc1)NO (stereo not drawn) [adrafinil] (10 µM)
morphology score [1]: 0.2 | SARS-CoV-2 infection rate [2]: 100% (inactive)

CC(C)C[C@H](NC(=O)[C@@H](O)[C@H](N)Cc1ccccc1)C(=O)O [ubenimex] (10 µM)
morphology score [1]: 0.237 | SARS-CoV-2 infection rate [2]: 96% (inactive)

COc1ccc2c(c1)c(CC(=O)N1CCOCC1)c(C)n2C(=O)c1ccc(Cl)cc1 (10 µM)
morphology score [1]: 0.131 | SARS-CoV-2 infection rate [2]: 112% (inactive)

CCCC(=O)C1CCN(c2ncnc3c2CN(C(=O)c2ccc(-c4ccccc4)cc2)CC3)CC1 (10 µM)
morphology score [1]: 0.0512 | SARS-CoV-2 infection rate [2]: 104% (inactive)

Cc1cccc(Nc2nc(-c3ccncc3)cs2)c1 (0.833333 µM)
morphology score [1]: 0.455 | SARS-CoV-2 infection rate [2]: 61% (inactive)

O=C(Nc1ccc(N2CCC(C(=O)N3CCOCC3)CC2)cc1)c1cnc(Oc2ccccc2)nc1 (10 µM)
morphology score [1]: -0.02 | SARS-CoV-2 infection rate [2]: 114% (inactive)

CCN(CC)CCNC(=O)COc1ccc(OC)cc1 [mefexamide] (10 µM)
morphology score [1]: 0.0556 | SARS-CoV-2 infection rate [2]: 113% (inactive)
